Reference: PubChem BioAssay (NCATS)
Inconclusive results are not listed. Entries that show only a call come without a potency. Some compounds were tested as several samples or in several runs, with calls that do not always agree. The source made the active and inactive calls. Calls follow the shape of the dose curve; as a rule, active = well fitted inhibition curve with a large enough effect; inconclusive = small, poorly fitted or top-dose-only effect; inactive = flat fitted curve, though single readings scatter.

Test: qHTS for Inhibitors of Plasmodium falciparum (DD2) proliferation (AID 504314)
Conditions: P. falciparum Dd2 in erythrocytes, SYBR Green growth, 72 h; series mostly up to 6.11 µM
Description: Plasmodium falciparum is a virulent malarial parasite that kills 1-2 million people worldwide each year. Malaria not only inflicts tremendous suffering and morbidity on the human population, but has dramatically influenced the course of civilization with profound sociological and economic implications (Shah, S. 2010). Transmitted by mosquitoes, the sporozoite form of the parasite enters the blood stream to infect hepatocytes, where they become merozoites that infect red blood cells (erythrocytes). Within erythrocytes, merozoites begin a […] cycle of growth and division, after which the parasite is released to infect new red blood cells. Gametocytes, which form within erythrocytes as well, circulate in the bloodstream and are ingested by the mosquito, thereby completing the life cycle (see CDC website). To profile malarial lines for differential chemical responses and to identify inhibitors of malarial growth, an assay that measures P. falciparum growth and replication within erythrocytes was employed. This assay uses a DNA binding fluorescent dye (SYBR Green) to detect parasite DNA following cell lysis. Because mature erythrocytes lack DNA, only Plasmodium-derived DNA is detected. The P. falciparum line cp250, derived from a malarial isolate from Cambodia, (Mu, J., et al. 2010) was added to the panel of lines, Dd2, HB3, 7G8 and GB4 in this study.
Laboratory of Assay Development and Screening Technology [ADST] and NIH Chemical Genomics Center [NCGC]
Boston University, Chemistry Department, Center for Chemical Methodology and Library Development [CMLD-BU]
NIH National Institute of Allergy and Infectious Diseases [NIAID]
ADST Assay Protocol Summary:
The 1536-well SYBR Green viability assay was based on the method of Bennett et al (2004) and described previously in 1536-well format (Yuan J., et al. 2009). For screening 3 ul culture medium was dispensed into 1536 well black clear bottom plates (Aurora Biotechnologies) using a Multidrop Combi (Thermo Fisher Scientific Inc.), 23 nL compounds in DMSO were added by a pin transfer (Cleveland, P.H. and Koutz, P.J, 2005) using a pin tool-based delivery system (Kalypsys), and 5 ul of erythrocytes infected with P. falciparum one of five lines (cp250, Dd2, HB3, 7G8 or GB4, 0.3% parasitemia, 2.5% hematocrit final concentration) were added. The plates were incubated at 37C in a humidified incubator in 5% CO2 for 72 h, and 2 ul lysis buffer (20 mM Tris HCl, 10 mM EDTA, 0.16% saponin, 1.6% triton X, 10X SYBR Green I (supplied as 10,000X final concentration by Invitrogen) was added to each well. The plates were mixed for 25 sec with gentle shaking and incubated overnight at room temperature in the dark. The following morning, fluorescence intensity at 485(14) nm excitation and 535(25) nm emission wavelengths was measured on an EnVision (Perkin Elmer) plate reader. Plate reads were normalized relative to the control inhibitor (0.29 uM artemisinin) and vehicle (DMSO) wells present on each plate and then corrected by an algorithm using vehicle-only control plates at the beginning and end of the compound plate stack.
Shah, S. (2010). The Fever: how malaria has ruled humankind for 500,000 years. New York, Sarah Crichton Books.
CDC web site, http://www.cdc.gov/malaria/about/biology/index.html
Mu, J., Myers, R.A., Jiang, H., Liu, S., Ricklefs, S., Waisberg, M., Chotivanich, K., Wilairatana, P., Krudsood, S., White, N.J., et Plasmodium falciparum genome-wide scans for positive selection, recombination hot spots and resistance to antimalarial drugs Nature Genetics 2010, 42, pp 268-271
Bennett TN, Paguio, M., Gligorijevic, B., Seudieu, C., Kosar, A. D., Davidson, E., and Roepe, P. D. Novel, rapid, and inexpensive cell-based quantification of antimalarial drug efficacy Antimicrobial Agents Chemother. 2004, 48(5): pp 1807-10
Yuan J, Johnson RL, Huang RL, Wichterman J, Jiang HY, Hayton K, Fidock DA, Wellems TE, Inglese J, Austin CP, Su XZ. […]
Potency is read from the fitted curve at half-maximal effect.

Question: Which Potency does the source give for `C=CCN1c2ccccc2[C@]23CCC(=O)N(Cc4ccco4)C2=NC(C(=O)OC)=C(C(=O)OC)[C@H]13` here?
Answer: inactive

Question: With `C#CCN1C(=O)[C@]2(OCCC=C[C@H]2C)c2ccccc21` as the molecule, how does the Potency read?
Answer: inactive

Question: Which Potency does the source give for `COC(=O)C1=C(C)N(Cc2ccccc2)C(=NCCc2c[nH]c3ccccc23)NC1c1ccc(Br)cc1` (stereo not given) here?
Answer: inactive

Question: For `COc1ccc2c(c1)O[C@@H](c1ccc3c(c1)OCO3)[C@H](OC(=O)N[C@H](C)C1CCCCC1)C2=O`, which Potency is on record?
Answer: inactive

Question: For `COc1ccc(OC[C@H]2CN3[C@H](c4ccc(Br)cc4)[C@H](C)CC[C@H]3C(=O)O2)cc1`, which Potency is on record?
Answer: inactive

Question: Which Potency does the source give for `Cc1ccc([S+](=O)([O-])N(c2ccccc2)[S+](=O)([O-])C(F)(F)F)cc1` here?
Answer: inactive

Question: For `COc1ccc(-c2nc(-c3ccccc3)c(NC(C)(C)C)o2)cc1`, which Potency is on record?
Answer: 1.69 µM (active) and inactive

Question: Which Potency does the source give for `C=CCOC(=O)C(C(C)=O)[C@@H](NC(=O)OC)c1ccc(F)cc1` (stereo not given in full) here?
Answer: inactive

Question: For `COCCN1C(=O)N[C@@H](CCc2ccccc2)[C@H](C(=O)OC)[C@H]1C`, which Potency is on record?
Answer: inactive

Question: Which Potency does the source give for `CCOC(=O)NN=C1C[C@@H](O)[C@@H](O)[C@@H]2[C@H]3C(=O)N(C4CCCCC4)C(=O)[C@@H]3CC[C@H]12` here?
Answer: inactive

Question: With `C[C@@H]1NC(=O)[C@@H](C)COC(=O)[C@H](C)NC(=O)[C@@H](C)COC1=O` as the molecule, how does the Potency read?
Answer: inactive

Question: For `COCCN1C(=NCC(C)C)NC(c2ccccc2)C(C(=O)OC)=C1C` (stereo not given), which Potency is on record?
Answer: inactive

Question: Which Potency does the source give for `CC(CCN1CCCCc2nc(C)c(C)cc21)=NO[C@@H](C)CN1CCCCc2nc(C)c(C)cc21` here?
Answer: inactive

Question: With `COC(=O)C(=Cc1cc(Br)c(OC)c(Br)c1)C(=O)OC` as the molecule, how does the Potency read?
Answer: inactive

Question: Which Potency does the source give for `COc1cccc([C@H]2Oc3ccc(OC)cc3C(=NO[C@@H](C)c3cn([C@H](CO)Cc4ccccc4)nn3)[C@H]2O)c1` here?
Answer: inactive

Question: With `COc1cccc(CO[C@H]2C=C[C@@H](c3ccccc3)O[C@H]2CN=[N+]=[N-])c1` as the molecule, how does the Potency read?
Answer: inactive

Question: Which Potency does the source give for `CC(=O)OC[C@H]1O[C@H](C#CCCCc2ccccc2)C=C[C@H]1OC(C)=O` here?
Answer: inactive

Question: For `COC(=O)CC=C[C@@H](C)[C@@H](C=NOC[C@@H](O)COCc1ccco1)NS(=O)(=O)c1ccc(C)cc1`, which Potency is on record?
Answer: inactive

Question: With `COc1ccc(COC(=O)NN=C2C[C@@H](O)[C@@H](O)[C@@H]3[C@H]4C(=O)N(c5ccc(F)cc5F)C(=O)[C@@H]4CC[C@H]23)cc1` as the molecule, how does the Potency read?
Answer: inactive

Question: For `O=C1[C@H]2[C@@H]3[C@@H](O)[C@H](O)CC(=NOCc4ccccc4)[C@H]3CC[C@H]2C(=O)N1C1CCCCC1`, which Potency is on record?
Answer: inactive

Question: For `COC(=O)CC=C[C@@H](C)[C@@H](COc1ccccc1Br)OC`, which Potency is on record?
Answer: inactive

Question: With `CO[C@H](C1CCCCC1)[C@H](C)C=CCC(=O)OCCCc1ccccc1` as the molecule, how does the Potency read?
Answer: inactive

Question: For `C=CC[C@@H]1C=C[C@H](ON=C[C@@H](C)[C@H](OCc2ccccc2)C(C)C)[C@H](CO)O1`, which Potency is on record?
Answer: inactive

Question: With `COc1cccc([C@H]2Oc3ccc(OC)cc3C(=NOC[C@@H](C)[C@H](OCc3ccccc3)C(C)C)[C@H]2O)c1` as the molecule, how does the Potency read?
Answer: inactive

Question: For `COc1ccc(-c2nc3c(c4c2C[C@H](c2ccccc2)OC4)CN(C(=O)c2cc(I)ccc2F)CC3)c(C)c1`, which activity, negative = inhibition is on record?
Answer: -3.98% [at 1.12 µM] (inactive)

Question: With `COC(=O)N1C(C2CC2)=Cc2ccccc2C1CC(C)=O` (stereo not given) as the molecule, how does the activity, negative = inhibition read?
Answer: -2.33% [at 1.12 µM] (inactive)

Question: Which Potency does the source give for `CCN1C(=O)N[C@@H](CCc2ccccc2)[C@H](C(C)=O)[C@H]1C` here?
Answer: inactive

Question: Which Potency does the source give for `CC#CCN1C(=O)NC(c2ccccc2)C(C(=O)OC)=C1C` (stereo not given) here?
Answer: inactive

Question: With `COCCN1C=C2C(=O)C(C)(OC(=O)C3CCCC3)C(=O)C=C2C=C1c1ccsc1` (stereo not given) as the molecule, how does the Potency read?
Answer: inactive

Question: Which Potency does the source give for `COC1=CC2C(=O)C(C(c3ccccc3)C2C)C1(O)c1cccc(OC)c1` (stereo not given) here?
Answer: inactive

Question: Which Potency does the source give for `CC(C)OC(=O)[C@H]1O[C@H](CCCCOCc2ccccc2)[C@@H](C)[C@H]2O[C@H]21` here?
Answer: inactive

Question: Which activity, negative = inhibition does the source give for `C[C@H]1Cc2c(COc3ccccc3)nc3c(c2CO1)CN(C(=O)NCc1ccco1)CC3` here?
Answer: -0.216% [at 1.12 µM] (inactive)

Question: With `COC(=O)C1=C[C@@]2(c3ccc(OC)cc3[C@@H](OC)[C@@H]2C)[C@@H]2C=C[C@@H]1C2` as the molecule, how does the Potency read?
Answer: inactive

Question: Which Potency does the source give for `COC(=O)C1=C(C)N(Cc2ccccc2)C(=S)NC1c1ccccc1` (stereo not given) here?
Answer: inactive

Question: Which Potency does the source give for `C[C@@H]1C=CCCO[C@]12C(=O)N(Cc1ccc(Br)cc1)c1ccccc12` here?
Answer: inactive

Question: With `C=COCCN1C=C(C(=O)OCC)C(c2ccccc2)NC1=O` (stereo not given) as the molecule, how does the Potency read?
Answer: inactive

Question: For `COCOc1cc(OC)ccc1C(=O)C=Cc1ccc([N+](=O)[O-])cc1`, which Potency is on record?
Answer: 1.5 µM (active)

Question: With `C=CCN1C(=O)CC[C@@]23C1=NC(C(=O)OC)=C(C(=O)OC)[C@@H]2N(CC=C)c1ccccc13` as the molecule, how does the Potency read?
Answer: inactive

Question: With `COC(=O)CCCC1=CC2=CC(=O)C(C)(OC(=O)c3cccs3)C(=O)C2=CN1C1CCCC1` (stereo not given) as the molecule, how does the activity, negative = inhibition read?
Answer: -0.45% [at 1.12 µM] (inactive)

Question: For `COC(=O)[C@H]1C[C@@]2(CC=C(C)C)C(=O)[C@@](CC=C(C)C)(C(=O)C(C(=O)c3ccccc3)=C2OC)C1(C)C`, which Potency is on record?
Answer: inactive
